Experimental data as given in PubChem BioAssay AID1540 (National Center for Advancing Translational Sciences (NCATS), 2009).
“And” between values parts separate entries of the source, which are not always exact repeats. Equal values may be shown once. Results filed as inconclusive are left out. A structure can be active in one record and inactive in another. The source made the active and inactive calls. Calls follow the shape of the dose curve; as a rule, active = well fitted activation curve with a large enough effect; inconclusive = small, poorly fitted or top-dose-only effect, or effect the other way; inactive = flat fitted curve, though single readings scatter.

The compounds below were run against Pyruvate kinase PKM (Homo sapiens) (UniProt P14618) (assay: Secondary assay for Activators of Human Pyruvate Kinase M2 isoform). Details: purified hPK-M2, LDH-coupled NADH fluorescence kinetic; series mostly up to 57.5 µM; activation: at the top concentration.
Pyruvate kinase PKM (Homo sapiens), sequence (P14618 whole entry, looked up, canonical isoform): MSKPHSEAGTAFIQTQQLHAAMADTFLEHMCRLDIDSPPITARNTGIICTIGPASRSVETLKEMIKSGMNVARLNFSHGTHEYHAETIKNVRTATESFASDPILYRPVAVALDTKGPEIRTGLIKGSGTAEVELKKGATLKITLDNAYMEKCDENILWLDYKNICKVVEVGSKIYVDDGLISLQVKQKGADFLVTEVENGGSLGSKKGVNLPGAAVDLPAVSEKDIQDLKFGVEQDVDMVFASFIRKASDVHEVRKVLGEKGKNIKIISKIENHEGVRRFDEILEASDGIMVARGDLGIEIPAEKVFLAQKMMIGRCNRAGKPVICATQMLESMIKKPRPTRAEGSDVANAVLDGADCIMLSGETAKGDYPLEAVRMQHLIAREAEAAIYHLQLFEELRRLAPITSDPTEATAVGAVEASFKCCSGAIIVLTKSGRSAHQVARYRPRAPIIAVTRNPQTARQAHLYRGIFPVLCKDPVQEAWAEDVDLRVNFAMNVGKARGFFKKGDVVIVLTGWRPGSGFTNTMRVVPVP
From the text: Confirmatory assay NIH Chemical Genomics Center [NCGC] Matthew G. Vander Heiden, M.D., Ph.D. [Harvard Medical School, 77 Avenue Louis Pasteur, Boston, MA 02115] NCGC Assay Overview: Human pyruvate kinase muscle 2 (hPK-M2)enzyme was supplied as a highly purified (>95% pure) preparation from Harvard Medical School and a secondary assay was used to evaluate compounds. This assay couples the formation of pyruvate from hPK-M2 using lactate dehydrogenase (LDH) and NADH. The depletion of NADH is followed in a fluorescent-based kinetic assay that follows the formation of pyruvate to lactate, as catalyzed LDH (described by Hannaert et al., 2002)1 Pyruvate kinase substrates, PEP and ADP, were present in the assay at 0.1 mM and 4 mM respectively. In this kinetic assay initial rates were determined by following the fluorescence of NADH depletion.
NCGC Assay Protocol Summary: Three uL of substrate mix (final concentration, 50 mM Tris-Cl pH 8.0, 200 mM KCl, 15 mM MgCl2, 0.1 mM PEP, 4.0 mM ADP, and 0.2 mM NADH) was dispensed into black-solid 1536 well plates. 23 nL of compounds were delivered by a pin tool and 1 uL of enzyme mix (final concentrations, 10 nM hPK-M2 and 1 uM of LDH) was added. Plates were immediately placed in ViewLux (Perkin Elmer) and NADH fluorescence was determined at 30 second exposure intervals for between 3 and 6 minutes. Data were normalized to the uninhibited and EC100 activation using known activators such as fructose-bis-phosphate.

SMILES	Potency	activation
C[C@@H]1CN(S(=O)(=O)c2ccc3c(c2)OCCO3)CCN1S(=O)(=O)c1c(F)cccc1F	3550 nM (active)	
O=C(N1CCc2ccc(S(=O)(=O)N3CCN(S(=O)(=O)c4ccc5c(c4)OCCO5)CC3)cc2C1)C(F)(F)F	1120 nM (active)	
O=S(=O)(c1ccc2c(c1)OCCO2)N1CCN(S(=O)(=O)c2c(F)ccc(O)c2F)CC1	355 nM (active)	
O=S(=O)(c1ccc2c(c1)OCO2)N1CCN(S(=O)(=O)c2c(F)cccc2F)CC1	708 nM (active)	
Cn1c2cc(S(C)(=O)=O)sc2c2cnn(Cc3ccccc3F)c(=O)c21	447 nM (active)	
Cc1cc2c(s1)c1c(C)nn(Cc3ccc(F)cc3)c(=O)c1n2C	2820 nM (active)	
Cc1cc2c(s1)c1cnn(Cc3ccc(C)c(F)c3F)c(=O)c1n2C	141 nM (active)	
Cn1c2cc(Br)sc2c2cnn(Cc3ccc(F)cc3)c(=O)c21	794 nM (active)	
Cn1c2ccsc2c2cnn(Cc3ccccc3F)c(=O)c21	2510 nM (active)	
CC(=O)c1cc2c(s1)c1cnn(Cc3ccccc3F)c(=O)c1n2C	158 nM (active)	
Nc1cc(S(=O)(=O)N2CCN(S(=O)(=O)c3ccc4c(c3)OCCO4)CC2)ccn1		8.04% (inactive)
C=Cc1cc2c(s1)c1cnn(Cc3ccccc3F)c(=O)c1n2C	562 nM (active)	
Cc1cc2c(s1)c1cnn(Cc3cccc(F)c3)c(=O)c1n2C	1260 nM (active)	
COc1cccc(S(=O)(=O)N2CCN(S(=O)(=O)c3ccc4c(c3)OCCO4)CC2)c1	562 nM (active)	
Cn1c2cc(Br)sc2c2cnn(Cc3c(F)cccc3Cl)c(=O)c21	794 nM (active)	
Cn1c2cc(C#N)sc2c2cnn(Cc3ccc(F)cc3)c(=O)c21	282 nM (active)	
Cc1cc2c(s1)c1cnn(Cc3c(F)cccc3F)c(=O)c1n2C	141 nM (active)	
COc1cc(F)c(S(=O)(=O)N2CCCN(S(=O)(=O)c3ccc4c(c3)OCCO4)CC2)c(F)c1	58 nM (active)	
Cc1cc2c(s1)c1cnn(Cc3ccc(Cl)cc3)c(=O)c1n2C	1120 nM (active)	
Nc1cccc(S(=O)(=O)N2CCN(S(=O)(=O)c3ccc4c(c3)OCCO4)CC2)c1	146 nM (active)	

SMILES	Potency	activation
Cn1c2cc([N+](=O)[O-])sc2c2cnn(Cc3ccccc3F)c(=O)c21	251 nM (active)	
Cc1cc2c(s1)c1cnn(Cc3ccccc3)c(=O)c1n2C	199 nM (active)	
Nc1ccc(S(=O)(=O)N2CCN(S(=O)(=O)c3c(F)cccc3F)CC2)cc1	410 nM (active)	
COc1cccc(Cn2ncc3c4sc(S(C)=O)cc4n(C)c3c2=O)c1 (stereo not given)	146 nM (active)	
COc1cc(F)c(S(=O)(=O)N2CCN(S(=O)(=O)c3cccc(N)c3)CC2)c(F)c1	73 nM (active)	
COc1cc(F)c(S(=O)(=O)N2CCN(S(=O)(=O)c3ccc(NC(C)=O)cc3)CC2)c(F)c1	14600 nM (active)	
Cc1cc2c(s1)c1cnn(Cc3c(F)cccc3Cl)c(=O)c1n2C	158 nM (active)	
Cn1c2cc(Br)sc2c2cnn(Cc3c(F)cccc3F)c(=O)c21	631 nM (active)	
COc1ccc(S(=O)(=O)N2CCN(S(=O)(=O)c3c(F)cccc3F)CC2)cc1	inactive and 141 nM (active)	
Cc1cc2c(s1)c1cnn(Cc3cc(C(F)(F)F)cc(Cl)c3F)c(=O)c1n2C	562 nM (active)	
CCNc1cccc(S(=O)(=O)N2CCN(S(=O)(=O)c3ccc4c(c3)OCCO4)CC2)c1		2.57% (inactive)
Cc1cc2c(s1)c1cnn(Cc3cccc(F)c3F)c(=O)c1n2C	501 nM (active)	
Cc1cc2c(s1)c1cnn(Cc3c(F)c(F)cc(F)c3F)c(=O)c1n2C	398 nM (active)	
Cn1c2cc(CO)sc2c2cnn(Cc3ccccc3F)c(=O)c21	141 nM (active)	
COc1ccc(S(=O)(=O)N2CCN(S(=O)(=O)c3ccc(OC)cc3)CC2)cc1	398 nM (active) and 282 nM (active)	
O=S(=O)(c1ccc2c(c1)OCCO2)N1CCN(S(=O)(=O)c2cc(F)c(Br)cc2F)CC1	708 nM (active)	
O=S(=O)(c1c(F)cccc1F)N1CCN(S(=O)(=O)c2c(F)cccc2F)CC1	126 nM (active)	
O=S(=O)(c1ccc2c(c1)OCCO2)N1CCN(S(=O)(=O)c2ccccn2)CC1	2820 nM (active)	
COC(=O)c1cc2c(s1)c1cnn(Cc3ccccc3F)c(=O)c1n2C	355 nM (active)	
Cn1ccc2cc(S(=O)(=O)N3CCN(S(=O)(=O)c4c(F)cccc4F)CC3)ccc21	1410 nM (active)	
